Records with an inconclusive call do not appear. Activity calls are given as the source filed them. Calls come from the whole dose curve; as a rule, active = well fitted activation curve with a large enough effect in the repeat runs; inconclusive = weak or mixed curves, or effect the other way; inactive = no such curve, though single readings can be large or run the other way.
Assay: qHTS assay to identify small molecule agonists of the retinoic acid receptor (RAR) signaling pathway (AID 1159553)
Conditions: C3RL4 RARE luciferase reporter, agonist, 6 h; series mostly up to 73.3 µM; activation: at the top concentration
From the text: National Center for Advancing Translational Sciences [NCATS] NIH Chemical Genomics Center [NCGC] U.S. Environmental Protection Agency [EPA] National Institutes of Environmental Health Sciences [NIEHS] National Toxicology Program [NTP] Assay overview: All-trans Retinoic acid (atRA) is the potent natural metabolite of retinol and plays an important role in normal embryonic development and maintenance of cellular phenotype in adult animals. atRA is the activating ligand for the retinoic acid receptors (RARs) which form heterodimers with retinoid X receptors (RXRs) on the retinoic acid response element (RARE). Through activation of the RAR/RXRs nuclear receptors, atRA regulates the transcription of a large number of protein-coding genes and regulatory RNAs. Intracellular levels of atRA are controlled by the retinol signaling pathway (RSP) that regulates the biosynthesis and catabolism of atRA to maintain physiological levels. Chemicals that interfere with the RSP can cause abnormal intracellular levels of atRA and therefore are potential developmental toxicants. To assess compounds for the potential adverse effect on embryonic development through interfering with retinol signaling, a cell-based RARE luciferase reporter gene assay was used. C3RL4 cell line (OARSA/CFSAN/FDA, Laurel, MD) was used to screen Tox21 10K compound library for identifying activators of the RSP.
Assay Protocol Summary: C3RL4 cells were seeded at 1,000/well in 5 uL of assay medium into white solid 1,536-well tissue culture plates (Greiner Bio-One North America Inc. Monroe, NC) using a Multidrop Combi (Thermo Scientific, Waltham, MA) dispenser. After incubation at 37 C and 5% CO2 for an overnight, 23 nL of compounds dissolved in DMSO, positive control or DMSO only were transferred by a Pintool station (Kalypsys, San Diego, CA). After 6 hr incubation at 37 C and 5% CO2, 5 uL of Amplite Luciferase reagent (AAT Bioquest Inc. Sunnyvale, CA) was added to each assay plate using a Flying Reagent Dispenser (FRD) (Aurora Discovery, San Diego, CA). Luminescence was quantified on a ViewLux plate reader (PerkinElmer, Waltham, MA) after 30 min incubation at room temperature.
% is set by controls: 0 for no effect and ±100 for the full control effect; potency is the fitted concentration of half-maximal effect.

| Structure (SMILES) | activation | Potency |
| --- | --- | --- |
| NCC1CCC(C(=O)Oc2ccc(CCC(=O)O)cc2)CC1 (stereo not given) | -1.18% (inactive) |  |
| C=CCCCCCCCCOC(C)=O | 4.07% (inactive) |  |
| CN(C)c1cc(NC(=O)CNC(C)(C)C)c(O)c2c1C[C@H]1C[C@H]3[C@H](N(C)C)C(=O)C(C(N)=O)=C(O)[C@@]3(O)C(=O)C1=C2O | 1.04% (inactive) |  |
| CC(=O)SCC(CC(=O)c1ccc(C)cc1)C(=O)O (stereo not given) | 9.87% (inactive) |  |
| c1coc(Cn2cccc2)c1 | 1.49% (inactive) |  |
| CC(=O)OC/C=C(/C)CCC=C(C)C | 1.96% (inactive) |  |
| N=C(N)N1CCc2ccccc2C1 | -0.224% [at 8.36 µM] (inactive) |  |
| CC(CC(=O)Cl)CC(C)(C)C (stereo not given) | -1.87% [at 94.8 µM] (inactive) |  |
| CC(C)(C)OC=O | -1.04% [at 94.8 µM] (inactive) |  |
| CCN(CC)CC(=O)Oc1ccc(NC(C)=O)cc1 | 0.603% (inactive) |  |
| C/C(Cl)=C/CCl | -2.26% [at 94.8 µM] (inactive) |  |
| CC1(C)CC(N)CC(C)(C)N1 | -0.799% (inactive) |  |
| CC(=O)c1ccc(O)c(C(N)=O)c1 | 0.055% (inactive) |  |
| Cc1ccccc1OCC(=O)O | -0.173% (inactive) |  |
| Cc1cc(O)c(Cl)cc1C | 0.209% (inactive) |  |
| CN1C(CCl)Nc2cc(Cl)c(S(N)(=O)=O)cc2S1(=O)=O (stereo not given) | 0.739% (inactive) |  |
| CCCCCCCCOCCC#N | -0.849% (inactive) |  |
| CCN(CC)CC | 0.123% [at 94.8 µM] (inactive) |  |
| C=CC(=O)OCC[N+](C)(C)C | -1.23% [at 94.8 µM] (inactive) |  |
| COC(=O)N/N=C/c1c[n+]([O-])c2ccccc2[n+]1[O-] | 2.04% (inactive) |  |

| Structure (SMILES) | activation | Potency |
| --- | --- | --- |
| CC(C)OC(=O)C(C(=O)OC(C)C)=C1SC=CS1 | -8.07% (inactive) |  |
| CCCCC(CC)COC(=O)CC#N (stereo not given) | -3.13% (inactive) |  |
| COc1ccc2cc(CCC(C)=O)ccc2c1 |  | 3.35 µM (active) |
| OCCC(F)(F)C(F)(F)C(F)(F)C(F)(F)C(F)(F)C(F)(F)F | 0.845% (inactive) |  |
| CCCCS | 0.0513% [at 94.8 µM] (inactive) |  |
| CCCCCCCCCCCCCCCC(=O)OC | -1.87% [at 34.3 µM] (inactive) |  |
| N#CC1(N)CCCCC1 | 0.207% [at 94.8 µM] (inactive) |  |
| CSC(=O)c1cccc2nnsc12 | -0.117% (inactive) |  |
| CC(=O)c1c(C)cc(C(C)(C)C)cc1C | 0.243% (inactive) |  |
| O=c1c(O)c(O)c1=O | -3.34% (inactive) |  |
| CC(C)=CCC/C(C)=C\C#N | 3.62% (inactive) |  |
| CNC(=O)c1c(I)c(NC(C)=O)c(I)c(C(=O)O)c1I | 0.124% (inactive) |  |
| N=C(N)N | 3.03% (inactive) |  |
| COc1cc(S(N)(=O)=O)cc(C(=O)O)c1OC | 2.62% (inactive) |  |
| NS(=O)(=O)c1cc2c(cc1C(F)(F)F)NCNS2(=O)=O | 1.32% (inactive) |  |
| CC1(C)C(=O)C(C)(C)C1=O | -0.455% (inactive) |  |
| CC/C=C/CCCCCCCCCCOC(C)=O | 0.104% (inactive) |  |
| C/C=C/C(=O)CCCC | 2.72% (inactive) |  |
| CCCCCCCCCCCCCCCC/C=C/C1CC(=O)OC1=O (stereo not given) | -2.44% (inactive) |  |
| CCCCNCC | -1.26% (inactive) |  |

— PubChem BioAssay (Tox21)
